About 8,600 (12%) of roughly 69,000 compounds showed an effect of 50% or more. This is one part of a sample in which strong results are shown more often than they occur.
These compounds were tested on Plasmodium berghei (assay: Screen against P. berghei liver stage (PbLuc), transformed with Luciferase, at 10uM). Settings: tested at 10 uM.
Assay type: functional, HepG2

Structure (SMILES)	INHIBITION
COCCNc1cc(-c2ccccc2C(N)=O)c2cc[nH]c2n1	60.3%
Cc1c(C(=O)N2CCOCC2)nnn1-c1ccc2ncccc2c1	-29.7%
O=C(NC1CCN(C2CC2)CC1)c1cn(-c2ccc(Cl)cc2)nn1	-6.51%
CC(O)CN(c1ccccc1)S(=O)(=O)c1cc(C(=O)O)cc2c1CCC2 (stereo not drawn)	19.7%
COCCSCC(=O)NCc1ccc(N(C)C)nc1	43.5%
Cc1ccc(-c2cc(N)c(=O)n(C(C)C(N)=O)n2)o1 (stereo not drawn)	-6.88%
Cc1ccc(N2CC[C@H](OCC3CC3)[C@@H]2Cc2ccncc2)nn1	27.5%
O=C(c1nc2c(o1)CN(CC1CC1)C2)N1CCCC1	18.5%
Cc1nc(C2CCCN2CCS(C)(=O)=O)no1 (stereo not drawn)	26.55%
O=C(Nc1ccccc1)N1CCC2(CC(=O)N(c3ccsc3)C2)C1 (stereo not drawn)	-12.2%
CN(C)c1cc(CNC(=O)c2cn(-c3ccc(F)cc3)nn2)ccn1	70.6%
O=C(c1cccc(NCc2cccc(F)c2)c1)N1CCC(O)CC1	-39.4%
COC(=O)N1CC2=CC(C)(C)COc3ccc(OC)c(c32)C1	63.1%
Cc1[nH]c2ccccc2c1-c1ccnc(N[C@@H](C)CO)n1	85.7%
O=C(C[S+]([O-])Cc1c(F)cccc1Cl)N1CCc2sccc2C1 (stereo not drawn)	-10.9%
CCN(C(=O)Nc1cc(C)on1)C(C)c1cccc(O)c1 (stereo not drawn)	-2.43%
CNC(=O)[C@@H](C1CCCCC1)N1CCC[C@H]1C(=O)NCCN1CCCC1	0.112%
CC1N(C)C(=O)COC12CCN(C(=O)Cc1ccsc1)CC2 (stereo not drawn)	77.7%
Cc1nc(CN(C)C2CCN(CCc3ccccn3)C2)no1 (stereo not drawn)	-41.6%
Cc1cc(Cl)c(C)c(S(=O)(=O)N2CCN(Cc3ccccn3)CC2)c1Cl	18.6%
CC(N)Cc1ccccc1Sc1ccccc1 (stereo not drawn)	24.7%
Cc1ccc2nc(C)cc(C(=O)N3C[C@H]4CCC[C@@]4(CO)C3)c2c1	75.7%
CC(=O)NC(C)C(=O)Nc1ccc(OCc2cccc(F)c2)cc1C (stereo not drawn)	26.5%

Structure (SMILES)	INHIBITION
Cc1ccc(O)c(CNC2CCc3nc(C(C)C)nn3C2)n1 (stereo not drawn)	15.8%
Cc1cccc2c1NC1(CCOCC1)NC2=O	48%
COCC(=O)NCc1cc(=O)n2c(n1)CN(Cc1ccoc1)CCC2	36.9%
CN(CC(O)C(F)(F)F)C(=O)Nc1cccc(Cn2cccn2)c1 (stereo not drawn)	13.8%
COc1cccc2cc(CNC(=O)N3CCOC(C)(C)C3)oc12	33.8%
O=C(O)[C@@H]1CN(C(=O)NCC2CCCCC2)C[C@H]1c1ccccn1	-43.5%
O=C(O)c1cc2c(nc1O)CC(c1cccs1)CC2=O (stereo not drawn)	-6.32%
Cc1ccc(CN2CCN(Cc3ccc(N(C)C)nc3)CC2=O)cc1C	44%
COc1ncccc1NC(=O)N(Cc1ccc(C)o1)C1CC1	58.2%
N#Cc1cccc(CNCCC(=O)N2CCc3sccc3C2)c1	68.3%
O=C(NCc1cncc2c1CCN(Cc1ccccc1)C2)C1CC1	-27.9%
Cc1nn(C)c2cn(C(C)C(=O)NCc3ccccn3)nc12 (stereo not drawn)	55.7%
Cn1cc(C2CCCN2C(=O)c2cnc(-c3cccs3)s2)cn1 (stereo not drawn)	37.7%
c1c2c(nn1CC1CCOCC1)C(CNC1CCOCC1)OCC2 (stereo not drawn)	-44.2%
Cc1nc(C2CCNCC2)cc(N2CCOc3ccccc3C2)n1	-55.1%
COc1ccc(CS(=O)(=O)CC(=O)NCC2CC2)cc1F	19%
Cc1cccc(I)c1C(=O)NCc1ncc[nH]1	8.08%
O=C(Nc1ccccc1-c1ccccc1)NC1CCC2(C1)OCCO2 (stereo not drawn)	-6.67%
Fc1ccc(C(NCc2nnc(C3CC3)o2)C2CCC2)cc1 (stereo not drawn)	23.9%
CN(C)C[C@@H]1CCC[C@@H]2CN(c3ncccn3)C[C@@H]21	16.1%
CC(C)NC(=O)N1C[C@@H]2C[C@H](C(=O)N3CCCC3)[C@H](C1)O2	43.9%
CC(CNC(=O)c1ccc(=O)[nH]n1)N1CCc2ccccc21 (stereo not drawn)	53%
CCN(CC)c1ccc(C(=O)NCc2cccnc2-n2cncn2)cn1	16.6%

Structure (SMILES)	INHIBITION
O=C(NCC1CC[C@@]2(CNCCOC2)O1)c1cnccn1 (stereo partly drawn)	5.36%
O=C(Cn1ccc2ccccc21)NCc1cc(N2CCOCC2)ncn1	12.8%
N#Cc1ccc(N2CCN(C(=O)c3cc(C4CC4)[nH]n3)CC2)c(F)c1	80.8%
Cc1cccc(CN2C[C@@H]3CN(C(=O)c4cnccn4)C[C@@H]3C2=O)n1	43.2%
COCc1cc(NCc2ccccc2OC)ncn1	12.6%
Cc1cc(=O)[nH]c(-n2nc(C)c(CCC(=O)NCc3ccco3)c2C)n1	6.09%
CS(=O)(=O)NCC(Cc1cccc(F)c1)N1CCNC1=O (stereo not drawn)	15.7%
CC(C)OCc1ncn2c1CN(Cc1cnn(C)c1)CCC2	-7.24%
CCn1cnnc1CNC(=O)N1CCC(C(=O)NC)CC1	61.3%
CN1CCN(C(=O)c2cc(C#N)cn2C)c2ccccc2C1	-59.5%
O=C1CCC2(CCCO2)CCN1Cc1noc(C2CCCC2)n1 (stereo not drawn)	26.7%
COCCN1CC[C@@H]2O[C@@H](COCC(=O)N3CCCC3)CC[C@@H]21	-23.2%
Cc1cccc(NC(=O)c2cnc(C3CCCNC3)cn2)n1 (stereo not drawn)	10.4%
COc1ccc(Oc2ncccc2NC(=O)N2CC[C@H](O)C2)cc1	16.3%
CCn1cc(-c2cc(C(F)(F)F)n(CCCN)n2)cn1	8.53%
CSCC(=O)N1CCCN(c2ccccc2C)CC1	84.5%
CCCC12CN3CC(CCC)(CN(C1)C3c1[nH]c(=O)[nH]c(=O)c1C)C2=O (stereo not drawn)	17.1%
COc1cc(CNCc2c(C)nn(C)c2N(C)C)ccc1OCCO	21.6%
c1cncc(COCC2CN(Cc3cccnc3)Cc3ccnn3C2)c1 (stereo not drawn)	-60.2%
Cc1ccc(NC(=O)NC(C)(C)c2noc(C)n2)cc1	13.6%
CCn1cc(-c2cc(C(F)(F)F)nn2CCC#N)cn1	11.8%
CCc1noc(CCC(=O)N[C@@H]2CC[C@@H](n3ccnc3C)[C@@H]2O)n1	56.8%

Reference: ChEMBL document CHEMBL4513216, “Probing the Open Global Health Chemical Diversity Library for Multistage-Active Starting Points for Next-Generation Antimalarials” (ACS Infect Dis, 2020)
